Data on 15 molecules can be found in PubChem BioAssay (Tox21).

The nature of assay [1]: qHTS assay to test for compound auto fluorescence at 535 nm (green) in HEK293 cells (AID 720680). A general note: In qHTS, concentration-response curves come from the screen itself.
Assay [2] in a line: qHTS assay to test for compound auto fluorescence at 460 nm (blue) in HEK293 cell free culture (AID 720681). The method in brief: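 Compounds were added to cell-free DMEM with 10% FBS and fluorescence read directly. The blue channel used 405 nm excitation and 460 nm emission, with triamterene as the reference fluorophore.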
A short description of assay [3]: qHTS assay to test for compound auto fluorescence at 535 nm (green) in HEK293 cell free culture (AID 720682). The procedure, abridged: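 Green-label autofluorescence (485 nm excitation, 535 nm emission) measured on compound added to cell-free culture medium (DMEM, 10% FBS). Output is expressed relative to fluorescein.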
Assay [4] is described as follows: qHTS assay to test for compound auto fluorescence at 590 nm (red) in HEK293 cell free culture (AID 720683). The procedure, abridged:
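Cell-free wells of DMEM with 10% FBS received compound, and intrinsic fluorescence was read at excitation/emission 540/590 nm. Values expressed as equivalence to Rose Bengal sodium.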

The nature of assay [5]: qHTS assay to test for compound auto fluorescence at 590 nm (red) in HepG2 cell free culture (AID 720684). The procedure, abridged:
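Auto fluorescence equivalency versus Rose Bengal sodium, red channel Ex/Em 540/590 nm; compounds in cell-free MEM/10% FBS; DMSO vehicle control.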

A short description of assay [6]: qHTS assay to test for compound auto fluorescence at 460 nm (blue) in HepG2 cell free culture (AID 720685). The procedure, abridged:
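Cell-free plates of MEM plus 10% FBS received 23 nL compound or DMSO vehicle; blue-channel (405/460 nm) intensity scored against triamterene as reference fluorophore.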

The nature of assay [7]: qHTS assay to test for compound auto fluorescence at 535 nm (green) in HepG2 cell free culture (AID 720686).
In assay [8] the target is Glucocorticoid receptor (Homo sapiens) (UniProt P04150). As to the kind of experiment: qHTS assay to identify small molecule agonists of the glucocorticoid receptor (GR) signaling pathway (AID 720691; active = well fitted activation curve with a large enough effect in the signal ratio in the repeat runs, not every such curve was filed as active; the % refers to the signal ratio). The procedure, abridged:
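Agonist-mode qHTS in HeLa cells stably expressing a glucocorticoid-response-element beta-lactamase reporter. Fluorescence intensity read with FRET substrate (2 h, room temperature) after 18 h compound treatment at 37 C.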

Assay [9] shares this target. As to the kind of experiment: qHTS assay to identify small molecule antagonists of the glucocorticoid receptor (GR) signaling pathway (AID 720692; active = well fitted inhibition curve with a large enough effect in the signal ratio in the repeat runs, not every such curve was filed as active; the % refers to the signal ratio). The method in brief: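 Inhibition of dexamethasone-driven (5 nM final) beta-lactamase expression was measured in GRE-reporter HeLa cells over 18 h at 37C. Fluorescence was read after 2 h with the B/G FRET substrate at room temperature.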

Assay [10] in a line: qHTS assay to identify small molecule antagonists of the glucocorticoid receptor (GR) signaling pathway - cell viability counter screen (AID 720693). Also: nearly all actives have a fitted effect of over 55% in size.
The nature of assay [11]: qHTS assay for identifying genotoxic compounds that show differential cytotoxicity against isogenic chicken DT40 cell lines with known DNA damage response pathways - wild type cell line (AID 743012). Also: nearly all actives have a fitted effect of over 60% in size. Also: potency is read from the fitted curve at half-maximal effect. The procedure, abridged: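 Viability by ATP luminescence (CellTiter-Glo, 30 min RT) after 40 h compound treatment at 37 C/5% CO2, using 300 parental DNA repair-proficient DT40 cells per well.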

The nature of assay [12]: qHTS assay for identifying genotoxic compounds that show differential cytotoxicity against isogenic chicken DT40 cell lines with known DNA damage response pathways - Rev3 mutant cell line (AID 743014). Also: nearly all actives have a fitted effect of over 55% in size. Also: potency is read from the fitted curve at half-maximal effect.
Assay [13] is described as follows: qHTS assay for identifying genotoxic compounds that show differential cytotoxicity against isogenic chicken DT40 cell lines with known DNA damage response pathways - Rad54/Ku70 mutant cell line (AID 743015). Also: nearly all actives have a fitted effect of over 60% in size. Also: potency is read from the fitted curve at half-maximal effect.
Assay [14] in a line: qHTS assay to identify small molecule antagonists of the androgen receptor (AR) signaling pathway - cell viability counter screen (AID 743033; also: nearly all actives have a fitted effect of over 45% in size).
Assay [15] is described as follows: qHTS assay to identify small molecule antagonists of the thyroid receptor (TR) signaling pathway - cell viability counter screen (AID 743064). Also: nearly all actives have a fitted effect of over 50% in size. Also: potency is read from the fitted curve at half-maximal effect. The method in brief: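 GH3.TRE-Luc rat pituitary cells dosed after 4 hr plating, co-stimulated with T3 at 1 nM final, incubated 23.5 h at 37 C. Viability measured in the same wells by CellTiter-Fluor fluorescence after 30 min further at 37 C.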

Assay [16] is described as follows: qHTS assay to test for compound auto fluorescence at 460 nm (blue) in HepG2 cells (AID 720687). The procedure, abridged: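 HepG2 cells in MEM with 10% FBS, attached overnight at 37 C, were exposed to compound or DMSO for 1 hr at 37 C, 5% CO2. Blue fluorescence was read at 405/460 nm, with triamterene as reference fluorophore.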
Assay [17] has as its target Androgen receptor (Homo sapiens) (UniProt P10275). Kind of assay: qHTS assay to identify small molecule agonists of the androgen receptor (AR) signaling pathway using the MDA cell line (AID 743040; also: nearly all actives have a fitted effect of over 20% in size). The procedure, abridged: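 Testing was done with the MDA-kb2 AR-luc line, a human breast carcinoma stably transfected with MMTV-luciferase containing AR and GR response elements. Cells were exposed 16 h at 37C before ONE-Glo luminescence detection.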

Assay [18] has the same target. Kind of assay: qHTS assay to identify small molecule antagonists of the androgen receptor (AR) signaling pathway using the MDA cell line (AID 743042; also: nearly all actives have a fitted effect of over 55% in size; also: potency is read from the fitted curve at half-maximal effect). The procedure, abridged:
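MDA-kb2 breast carcinoma cells carrying MMTV-luciferase (AR/GR responsive) were co-treated with compounds and the agonist R1881 for 16 h at 37C. Inhibition read as ONE-Glo luminescence; CellTiter-Fluor fluorescence measured in parallel for cytotoxicity.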

Assay [19] has the same target. Kind of assay: qHTS assay to identify small molecule agonists of the androgen receptor (AR) signaling pathway (AID 743036; active = well fitted activation curve with a large enough effect in the signal ratio in the repeat runs, with a control signal flat, not every such curve was filed as active; the % refers to the signal ratio). The method in brief: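 AR-UAS-bla HEK293 cells, plated 4 h before dosing, were treated with compound for 16 h at 37C. beta-Lactamase reporter read after 2 h with LiveBLAzer B/G FRET substrate at room temperature.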
The nature of assay [20]: qHTS assay to identify small molecule antagonists of the androgen receptor (AR) signaling pathway using the MDA cell line - cell viability counter screen (AID 743041; also: nearly all actives have a fitted effect of over 45% in size). The method in brief:
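Compound exposure lasted 16 h at 37C in MDA-kb2 AR-luc cells stimulated with R1881. Protease-based CellTiter-Fluor reagent was applied for the final 30 min and fluorescence measured.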

A number with no mark means an inactive call. Results filed as inconclusive are left out. The source made the active and inactive calls. Unless noted, calls follow the shape of the dose curve; as a rule, active = well fitted curve in the direction sought with a large enough effect in the repeat runs; inconclusive = weak or mixed curves; inactive = no such curve, though single readings can be large; an effect the other way counts as inactive or inconclusive.
% is scaled to controls: 0 for no effect and ±100 for the full control effect.

Glucocorticoid receptor (Homo sapiens), sequence (P04150 whole entry, looked up): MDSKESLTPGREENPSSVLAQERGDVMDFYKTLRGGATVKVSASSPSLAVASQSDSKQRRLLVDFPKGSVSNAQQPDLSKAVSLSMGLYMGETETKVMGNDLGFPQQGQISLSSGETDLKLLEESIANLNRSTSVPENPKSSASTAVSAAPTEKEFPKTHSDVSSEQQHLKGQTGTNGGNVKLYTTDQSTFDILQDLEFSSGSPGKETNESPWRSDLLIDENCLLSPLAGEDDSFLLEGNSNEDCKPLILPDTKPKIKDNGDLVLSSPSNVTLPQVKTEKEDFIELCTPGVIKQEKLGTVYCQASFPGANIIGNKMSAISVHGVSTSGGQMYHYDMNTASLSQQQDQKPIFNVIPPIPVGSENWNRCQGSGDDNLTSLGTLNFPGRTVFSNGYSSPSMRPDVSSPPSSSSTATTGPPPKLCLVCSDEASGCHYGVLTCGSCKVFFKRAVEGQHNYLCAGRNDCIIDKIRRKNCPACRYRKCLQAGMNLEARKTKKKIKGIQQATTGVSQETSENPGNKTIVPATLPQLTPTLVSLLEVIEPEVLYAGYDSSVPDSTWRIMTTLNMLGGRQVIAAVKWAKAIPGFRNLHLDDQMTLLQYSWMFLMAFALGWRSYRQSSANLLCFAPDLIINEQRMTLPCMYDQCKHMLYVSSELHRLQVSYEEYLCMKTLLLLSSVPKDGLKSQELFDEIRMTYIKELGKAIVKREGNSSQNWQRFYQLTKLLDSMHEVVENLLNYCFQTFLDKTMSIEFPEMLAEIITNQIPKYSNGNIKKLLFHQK
Androgen receptor (Homo sapiens), sequence (P10275 whole entry, looked up): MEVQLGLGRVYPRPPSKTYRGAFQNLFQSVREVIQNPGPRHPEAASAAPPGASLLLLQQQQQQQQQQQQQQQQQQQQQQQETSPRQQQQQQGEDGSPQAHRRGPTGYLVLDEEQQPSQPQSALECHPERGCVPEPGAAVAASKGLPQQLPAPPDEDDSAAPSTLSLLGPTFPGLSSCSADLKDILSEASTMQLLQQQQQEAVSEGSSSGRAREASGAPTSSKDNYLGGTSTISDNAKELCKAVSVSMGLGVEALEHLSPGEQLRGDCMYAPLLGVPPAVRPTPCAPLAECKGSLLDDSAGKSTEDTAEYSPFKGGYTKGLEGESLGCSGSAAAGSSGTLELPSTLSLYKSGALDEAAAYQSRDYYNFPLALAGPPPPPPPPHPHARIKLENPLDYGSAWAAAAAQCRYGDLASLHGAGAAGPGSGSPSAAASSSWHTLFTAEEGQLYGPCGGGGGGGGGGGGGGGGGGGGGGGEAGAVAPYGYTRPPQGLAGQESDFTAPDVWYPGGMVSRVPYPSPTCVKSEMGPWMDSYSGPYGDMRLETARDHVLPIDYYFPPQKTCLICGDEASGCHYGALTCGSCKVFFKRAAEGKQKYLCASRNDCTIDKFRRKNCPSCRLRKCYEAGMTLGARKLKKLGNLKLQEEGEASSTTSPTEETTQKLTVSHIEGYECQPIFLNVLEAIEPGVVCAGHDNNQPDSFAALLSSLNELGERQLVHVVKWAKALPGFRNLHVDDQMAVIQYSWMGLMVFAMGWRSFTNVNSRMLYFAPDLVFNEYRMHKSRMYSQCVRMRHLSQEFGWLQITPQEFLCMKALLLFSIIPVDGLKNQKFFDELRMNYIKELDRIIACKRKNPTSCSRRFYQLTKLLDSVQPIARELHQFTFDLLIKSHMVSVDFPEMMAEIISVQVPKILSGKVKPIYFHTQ

As to `CN1C(=O)CC(C)(c2ccccc2)C1=O` (configuration not stated), the outcome in assay [1], in assay [3], in [4], in assay [5] and in assay [7] was inactive. Also, the Potency result in assay [2], in [6], in assay [8], in [9], in assay [10] and in assay [11] was “inactive” throughout. Besides, the Potency entry in assay [12], in assay [13], in assay [14] and in assay [15] was “inactive” throughout.
Consider `Cc1ccc(Nc2nccc(N(C)c3ccc4c(C)n(C)nc4c3)n2)cc1S(N)(=O)=O`, for which the call in assay [1], in assay [3], in assay [4], in assay [5] and in assay [7] was inactive. Besides, the Potency entry in assay [2], in [6], in [16], in assay [14], in assay [17] and in assay [15] was “inactive” in each case. In addition, the Potency is 9.44 µM (active) in assay [11], 11.9 µM (active) in assay [12], 10.6 µM (active) in [13] and 11.9 µM (active) in assay [18].
Take `CCC(C(=O)OCCN(CC)CC)c1ccccc1` (configuration not stated): the outcome in assay [1], in [3], in assay [4], in [5] and in [7] was inactive. In addition, the Potency result in assay [2], in [6], in assay [8], in assay [9], in assay [10] and in [11] was “inactive” each time. In addition, the Potency result in assay [14], in assay [19], in [17], in assay [18] and in assay [15] was “inactive” throughout.
On to `CC1=CC(=O)CC(C)(C)C1(O)/C=C/C(C)=C\C(=O)O` (configuration not stated), for which the molecule was classed as inactive in assay [1], in [3], in assay [4], in assay [5] and in assay [7]. For the same molecule, the Potency entry in [2], in [6], in [8], in assay [9], in assay [10] and in assay [11] was “inactive” each time. Moreover, the Potency result in assay [12], in assay [13] and in [14] was “inactive” in each case.
Take `CCn1nc(C)c2c1C(=O)NCC(c1ccc(O)cc1)=N2`: the call in assay [1], in [3], in [4], in assay [5] and in [7] was inactive. The Potency result in assay [2], in assay [6], in assay [8], in assay [10], in assay [14] and in assay [20] was “inactive” each time. Further, in [15], the Potency result is “inactive”. Moreover, the Potency is 61.1 µM (active) in assay [11] and 34.4 µM (active) in assay [12].
Consider `C=C(C)C(=O)OCCOC(=O)CC(C)=O`, for which the molecule was classed as inactive in [1], in assay [3], in [4], in [5] and in [7]. The Potency entry in assay [2], in assay [6], in assay [8], in assay [9], in assay [10] and in assay [11] was “inactive” in each case. Besides, the Potency result in assay [13], in assay [14] and in assay [20] was “inactive” throughout.
As for `CC(=O)Nc1ccccc1C`, the call in [1], in assay [3], in [4], in [5] and in [7] was inactive. The Potency result in assay [2], in assay [6], in [8], in assay [9], in assay [10] and in [11] was “inactive” each time. Moreover, the Potency entry in assay [12], in assay [13], in [14] and in [15] was “inactive” throughout.
For `CCC(=O)Oc1ccc(/C(CC)=C(\CC)c2ccc(OC(=O)CC)cc2)cc1`, the outcome in [1], in assay [3], in assay [4], in assay [5] and in [7] was inactive. Besides, the Potency result in assay [2], in [6], in assay [16], in assay [14] and in assay [20] was “inactive” each time. Moreover, the Potency in [11] is 48.6 µM (active); in [12], 54.5 µM (active); in assay [13], 48.6 µM (active); in assay [15], 54.5 µM (active).
As for `CO[Si](C)(OC)OC`, the result in assay [1], in assay [3], in assay [4], in assay [5] and in [7] was inactive. In addition, the Potency entry in assay [2], in [6], in assay [8], in assay [9], in assay [10] and in [11] was “inactive” each time. The Potency result in assay [12], in assay [13], in [14], in assay [20] and in assay [15] was “inactive” throughout.
For `COC(=O)Nc1nc2ccc(C(=O)c3cccs3)cc2[nH]1`, the molecule was called inactive in assay [1], in assay [3], in assay [4], in assay [5] and in assay [7]. Further, the Potency result in assay [2], in [6], in [16] and in assay [20] was “inactive” in each case. Further, the Potency in assay [11] was 0.15 µM (active); in [12] it was 0.211 µM (active); in assay [13] it was 0.237 µM (active); in [15] it was 0.266 µM (active).
In the case of `COc1cc2[nH]c(=O)[nH]c(=O)c2cc1OC`, the fluorescence, % of fluorescein in assay [1] was 0.0875% [at 18.6 µM]. The fluorescence, % of fluorescent control in [2] is 0.0899% [at 18.6 µM]; in assay [4], 0.224% [at 18.6 µM]; in assay [6], -0.0173% [at 18.6 µM]; in assay [16], 0.0151% [at 18.6 µM]. In addition, the activity change in [3] was 0.0939% [at 18.6 µM]. For the same molecule, in assay [5], the fluorescence, % of Rose Bengal was 0.0628% [at 18.6 µM]. Also, the fluorescence, % of fluorescein control in assay [7] is -0.0155% [at 18.6 µM]. In addition, the Potency entry in assay [10], in [11], in assay [13], in assay [20] and in [15] was “inactive” each time.
As for `COc1ccc(CCC(=O)c2c(O)cc(O[C@@H]3O[C@H](CO)[C@@H](O)[C@H](O)[C@H]3O[C@@H]3O[C@@H](C)[C@H](O)[C@@H](O)[C@H]3O)cc2O)cc1O`, the molecule was classed as inactive in assay [1], in [3], in assay [4], in assay [5] and in [7]. For the same molecule, the Potency entry in [2], in [6], in assay [8], in [10], in [11] and in assay [12] was “inactive” each time. The Potency entry in assay [13], in assay [14], in [19], in assay [17], in [20] and in assay [18] was “inactive” in each case. Further, in assay [15], the Potency result was “inactive”.
As for `Cc1cc(O)c2c(O)c3c(O)cccc3cc2c1`, the outcome in assay [1], in [3], in assay [4], in assay [5] and in assay [7] was inactive. Further, the Potency result in assay [2], in assay [6], in assay [8], in [10], in assay [11] and in assay [12] was “inactive” in each case. The Potency entry in assay [14], in assay [17], in assay [20] and in assay [18] was “inactive” each time.
For `Cc1cc(OI)c(C(C)C)cc1-c1cc(C(C)C)c(OI)cc1C`, the molecule was classed as inactive in assay [1], in assay [3], in assay [4], in assay [5] and in assay [7]. For the same molecule, the Potency entry in [2], in assay [6], in assay [8], in [10], in assay [11] and in assay [12] was “inactive” in each case. Moreover, the Potency entry in assay [13], in [14] and in assay [20] was “inactive” each time.
`c1cnc2c(n1)CCCC2`: the result in [1], in assay [4], in assay [5] and in [7] was inactive. Also, the Potency entry in [2], in assay [6], in assay [16], in assay [10], in [11] and in [12] was “inactive” throughout. For the same molecule, the Potency entry in assay [13], in assay [14], in [19], in assay [17], in assay [20] and in assay [18] was “inactive” in each case.
